Experimental findings from PubChem BioAssay AID977606 (Broad Institute, 2014) are described below.

The whole screen tested about 1,500 compounds, of which about 430 (29%) were called active. No rule for the calls is given here. Only a sample is shown. Results with a measured potency or affinity are listed apart.

The nature of this assay: glucose-independent GLuc insulin release activation – cell-based, INS-1E, Gaussia luciferase, luminescence, cherry-pick, counter-screen for glucose-dependent insulin secretion activators, dose response (AID 977606). The note with it: INS-1E Gaussia luciferase insulin secretion, no glucose, 100% = twice neutral-control luminescence; series mostly up to 35 µM. On the technique in general: Counterscreens check selectivity or assay interference.
Consider `CNc1nc(N)c(C(=O)C(C)(C)C)s1`, for which the result was inactive.

As to `COCCn1c(=S)[nH]c2sc3c(c2c1=O)CCCC3`, the call was inactive. With `COc1ccc(OC)c(C2=Nn3c(nnc3-c3ccncc3)SC2)c1`, the result was inactive. Consider `CC(C)Cn1c(=O)n(C)c(=O)c2[nH]cnc21`, for which the call was inactive. For `O=C(NCC1CCCO1)C1CCC(N2C(=O)c3ccccc3C2=O)CC1` (stereo unspecified), the compound was classed as inactive.

As for `CC(C)NC(=O)C1(C)CN(S(C)(=O)=O)CC(=O)N1CCCN1CCOCC1` (stereo unspecified), the compound was called inactive. Regarding `O=C(CC1SC2=NCCN2C1=O)Nc1ccc(Br)cc1` (stereo unspecified), the outcome was inactive. As for `O=C(NC1CCCC1)C(C1CC1)n1c(-c2ccccn2)nc2ccccc21` (stereo unspecified), the compound was called inactive. Take `COc1ccc(C(O)c2nccc3cc(OC)c(OC)cc23)cc1OC` (stereo unspecified): the call was inactive.

On to `COc1ccc(/C=N/NC(=O)c2cc(-c3ccc4c(c3)OCO4)n[nH]2)cc1OC`, for which the compound was called inactive. Regarding `O=C(NN=C1CCCC1)c1cc(-c2ccccc2)n[nH]1`, the call was inactive. Regarding `Cc1cccc(CN2C(=O)CSc3ccc(C(=O)NC4CC4)cc32)c1`, the call was inactive. With `CNc1nc(Sc2ccccc2)cc(C(F)(F)F)n1` the entry was “inactive”; with `CCOC(=O)c1cnc2ccc(Cl)cc2c1Nc1ccc(S(=O)(=O)Nc2ncccn2)cc1`, “inactive”; with `CC(=O)c1cccc(Nc2ncnc3ccc(Br)cc23)c1`, “inactive”. With `COc1ccc(Cl)cc1C(=O)Nc1cccc(-c2ccc3nncn3n2)c1` the entry was “inactive”.

Turning to `Cc1ccnc(NC(=O)Nc2ccc(Br)cc2Cl)c1`, the compound was classed as inactive. To `Cc1cc(C(=O)Nc2cccc(O)c2)c(C)o1` belongs “inactive”; to `COc1ccc(/C(C)=N/Nc2ccc(C(=O)O)cc2)cc1OC`, “inactive”. In the case of `COc1ccc(CCN(C)C(=O)CCNS(=O)(=O)c2ccccc2C(F)(F)F)cc1OC`, the result was inactive.

Take `COc1nc(-c2ccccc2)c2cc(C)ccc2n1`: the call was inactive. For `NNc1nc(-c2ccccc2)c2ccccc2n1`, the compound was classed as inactive. With `NC(=O)c1cc2cc(Cl)ccc2o/c1=N/NC(=O)c1cccs1`, the compound was classed as inactive. For the compound `COc1ccc(/C=C2/SC(=O)N(NS(=O)(=O)c3ccccc3)C2=S)cc1OC`, the compound was called inactive.

For `CCc1nc2ccc(C(=O)N(C)CCCN(C)C)cn2c1N(C=O)CCC(C)C`, the outcome was inactive. To `CCCc1cc2c(OC)ccc(O)c2c(=O)n1C` belongs “inactive”; to `CC(=O)Nc1ccc(Cl)c(-c2nc3ncccc3o2)c1`, “inactive”. For the compound `CCn1nc(C(=O)Nc2ccc3nc(C)sc3c2)c2ccccc2c1=O`, the result was inactive.

Take `CNc1cc(-c2ccc(OC)c(OC)c2)ncn1`: the call was inactive.

Regarding `CC(C)c1c(C(=O)N/N=C/c2cccc3ccccc23)nnn1-c1nonc1N`, the compound was called inactive.

With `CC(C)Nc1nc(NC(C)(C)C)nc(Oc2ccc(=O)n(C)n2)n1`, the call was inactive.

Regarding `COc1cc2c(cc1OC)-c1cc(Nc3ccc(C)cc3)nc(=O)n1CC2`, the compound was called inactive. `COc1ccc(OC)c(N(CC(=O)NN=C2CCN(C)CC2)S(=O)(=O)c2ccccc2)c1`: the compound was called inactive. With `CCCCC(=O)Nc1ccc(C(=O)NNC(=O)c2ccc(C)c(Br)c2)cc1`, the call was inactive. To `COc1ccc(/C=N/n2c(-c3n[nH]c4c3CCC4)n[nH]c2=S)cc1OC` belongs “inactive”. For `COc1ccc(C(=O)NCC(=O)OCC(=O)Nc2sccc2C#N)cc1OC`, the compound was called inactive.

On to `NC(=O)c1ccsc1NC(=O)COC(=O)CNC(=O)c1ccc(Cl)cc1`, for which the outcome was inactive. Consider `Cc1cc2oc(=O)cc(CN3CCOCC3)c2c(C)c1Cl`, for which the call was inactive. For `c1ccc2c(NCC3CCCO3)nc(N3CCCCC3)nc2c1` (stereo unspecified), the result was inactive.

In the case of `COc1cc(C2N(C)CCC3(OCCO3)C2(C)C)cc(OC)c1OC` (stereo unspecified), the compound was classed as inactive. Regarding `CCOc1ccc2oc(C(=O)N(C)CCc3ccc(OC)c(OC)c3)c(C)c2c1`, the call was inactive. With `COc1ccc(-c2cc3nc4ccccc4n3c(N)c2C#N)cc1`, the outcome was inactive. In the case of `O=C(NCCCNc1ccnc2cc(Cl)ccc12)c1ccccc1F`, the compound was classed as inactive.

With `COc1ccc(C(=O)Cc2cc3cccc(OC)c3oc2=O)cc1`, the result was inactive.

For `COc1cccc(NC(=O)CN(C)C(=O)Cn2[nH]c(=O)c3ccccc3c2=O)c1`, the outcome was inactive. In the case of `CCn1c(=O)[nH]c(=O)c2c(N)c(C(=O)c3cc(F)ccc3F)sc21`, the call was inactive.
